The values that follow come from PubChem BioAssay (EPA / NIEHS).

Experiment [1] deals with Agonist Androgen Response Element (ARE), AR (gene 367) (UniProt P10275). Briefly: OT_AR_ARELUC_AG_1440: Odyssey Thera (OT) 24-hour CHO-K1 Luciferase Assay for Agonist Androgen Response Element (ARE) (AID 2283379). The essentials: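 Gain-of-signal reporter endpoint: cells (CHO-K1, hamster) are treated 24 h, luciferin/ATP reagent added, and luminescence compared with DMSO baseline.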

Experiment [2] deals with Estrogen receptor beta (Homo sapiens) (UniProt Q92731). Briefly: OT_ER_ERbERb_1440: Odyssey Thera (OT) 24-hour HEK293T Protein-Complementation Assay for Estrogen Receptor-beta/-beta Homodimer (AID 2283380).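 Further: scored as signal increase over DMSO baseline for both agonists and antagonists.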 The essentials: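 HEK293T cells stably expressing ER beta LBD (aa 310-547) homodimer fragment-complementation reporter, dosed 24 h. Cells formaldehyde-fixed, Draq5-stained; gain in nuclear (agonist) or nuclear plus cytoplasmic (antagonist) fluorescence versus DMSO read by laser scanning cytometry.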

In experiment [3] the target is Estrogen receptor (Homo sapiens) (UniProt P03372). Briefly: OT_ERa_GFPERaERE_0480: Odyssey Thera (OT) 8-hour HeLa Transcription Induction Assay for Estrogen Receptor (AID 2283381; active means hit-call score of the fitted dose curve at least 0.9, where 1 is the maximum; inactive means score below 0.9). The essentials:
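Human cervical HeLa cells were treated for 8 hours, after which ERE-driven GFP induction was measured by fluorescence microscopy; increases over DMSO baseline defined activity.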

The target is the same in experiment [4]. Briefly: OT_ERa_GFPERaERE_0120: Odyssey Thera (OT) 2-hour HeLa Transcription Induction Assay for Estrogen Receptor (AID 2283382). The essentials:
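Cells (human cervical HeLa) receive compound, incubate 2 hours, then are imaged for fluorescent reporter induction. Images are quantified by high content analysis, and activity is fitted as gain of signal against DMSO.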

Experiment [5] deals with Retinoic acid receptor RXR-alpha (Homo sapiens) (UniProt P19793). Briefly: OT_NURR1_NURR1RXRa_0480: Odyssey Thera (OT) 8-hour HEK293T Protein Complementation Assay for Nurr1/retinoid X receptor (RXR) (AID 2283385). The gist of the method: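 Interaction of bait and prey reconstitutes a functional reporter, whose fluorescence was measured in HEK293T cells dosed with compound for 8 hours. Signal gain relative to DMSO defined the single endpoint.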

Experiment [6] has the same target. Briefly: OT_NURR1_NURR1RXRa_1440: Odyssey Thera (OT) 24-hour HEK293T Protein Complementation Assay for Nurr1/retinoid X receptor (RXR) (AID 2283386). The gist of the method:
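Steps: fragment-tagged Nurr1 and RXRα expressed in HEK293T; compounds added; after 24 h, complemented reporter quantified by fluorescence intensity; signal increase over DMSO fitted as the single endpoint.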

The target of experiment [7] is Peroxisome proliferator-activated receptor gamma (Homo sapiens) (UniProt P37231). Briefly: OT_PPARg_PPARgSRC1_1440: Odyssey Thera (OT) 24-hour Protein-Complementation Assay for Peroxisome Proliferator-activated Receptor Gamma/ SRC-1 Co-activator (AID 2283388).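 Further: nuclear to cytoplasmic ratio of reconstituted Venus YFP fluorescence in fixed imaged cells.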 The gist of the method:
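Cells carrying the PPARg/SRC-1 fragment-complementation reporter receive compound for 24 hours, are fixed and counterstained with Draq5, then imaged. Increased nuclear relative to cytoplasmic YFP fluorescence above DMSO baseline indicates binding activity.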

The nature of experiment [8]: ATG_XTT_Cytotoxicity: Cytotoxicity Assessment in the Attagene TRANS-FACTORIAL HepG2 Assay (AID 2283584).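 On AC50: XTT signal for cell number as viability in transfected HepG2 cells; cells exposed to compound for 24 h before reading; active means loss of viability signal versus DMSO baseline.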 The gist of the method:
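24 h chemical exposure of reporter-transfected HepG2; XTT signal loss vs DMSO indicates cytotoxicity.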

Experiment [9] has as its target Peroxisome proliferator-activated receptor gamma (Homo sapiens) (UniProt P37231). Briefly: OT_PPARg_PPARgSRC1_0480: Odyssey Thera (OT) 8-hour Protein-Complementation Assay for Peroxisome Proliferator-activated Receptor Gamma / SRC-1 Co-activator (AID 2283387).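 Further: nuclear to cytoplasmic split Venus YFP fluorescence ratio reporting PPARg SRC-1 interaction.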 The gist of the method:
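Read-out: 488 nm N/C fluorescence ratio from complemented Venus YFP fragments, ≥350 cells per image, gain-of-signal fitted against DMSO baseline. Fusions of PPARg/SRC-1 with IFP1/IFP2 expressed transiently in HEK293T; compounds applied 8 h.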

Experiment [10] can be described thus: CEETOX_H295R_11DCORT: CeeTox H295R High-throughput Steroidogenesis Assay for 11-Deoxycortisol (11DCORT) (AID 2283432; active means hit-call score of the fitted dose curve at least 0.9, where 1 is the maximum; inactive means score below 0.9;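 on AC50: human adrenal H295R cells prestimulated with 10 µM forskolin for 48 h; 11-deoxycortisol secreted into the medium measured by LC-MS/MS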). The following applies: actives raise or lower the signal. The essentials:
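H295R cells; 10 uM forskolin prestim 48 h; compound in 0.1% DMSO 48 h; media extracted with MTBE; 11-deoxycortisol by LC-MS/MS, 7-point standard curve; gain/loss vs DMSO baseline; viability by MTT in same wells.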

The nature of experiment [11]: CEETOX_H295R_OHPREG: CeeTox H295R High-throughput Steroidogenesis Assay for OH-Pregnenolone (OHPREG) (AID 2283434; active means hit-call score of the fitted dose curve at least 0.9, where 1 is the maximum; inactive means score below 0.9). The following applies: actives raise or lower the signal. The essentials: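 H295R, 10 uM forskolin pre-stim 48 h; test chemical 48 h, 0.1% DMSO final. MTBE extraction, reverse-phase C18 HPLC-ESI+ MS/MS of medium. Gain/loss vs DMSO; viability by MTT in same wells.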

Experiment [12] is described as follows: CEETOX_H295R_OHPROG: CeeTox H295R High-throughput Steroidogenesis Assay for OH-Progesterone (OHPROG) (AID 2283435; active means hit-call score of the fitted dose curve at least 0.9, where 1 is the maximum; inactive means score below 0.9;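 on AC50: human adrenal H295R cells primed 48 h with 10 µM forskolin; 17alpha-hydroxyprogesterone secreted into medium measured by HPLC-MS/MS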). The settings on record: actives raise or lower the signal. The essentials:
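Steps: seed H295R cells and adhere overnight; stimulate with 10 uM forskolin for 48 h; replace with chemical-containing medium (0.1% DMSO) for 48 h; extract medium with MTBE; quantify 17alpha-hydroxyprogesterone by reverse-phase C18 HPLC-MS/MS against a 7-point curve.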

A short description of experiment [13]: CEETOX_H295R_ANDR: CeeTox H295R High-throughput Steroidogenesis Assay for Androstenedione (ANDR) (AID 2283436; active means hit-call score of the fitted dose curve at least 0.9, where 1 is the maximum; inactive means score below 0.9;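 further: human H295R adrenal cells exposed for 48 h with androstenedione measured in medium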). The following applies: actives raise or lower the signal. The essentials:
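48 h chemical exposure, H295R cells, DMEM/F12 + ITS+ and Nu-Serum. Medium androstenedione: MTBE extraction, C18 reverse-phase HPLC, ESI+ MS/MS. Fit bidirectional vs DMSO; MTT viability in same wells.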

A short description of experiment [14]: CEETOX_H295R_CORTIC: CeeTox H295R High-throughput Steroidogenesis Assay for Corticosterone (CORTIC) (AID 2283437; active means hit-call score of the fitted dose curve at least 0.9, where 1 is the maximum; inactive means score below 0.9;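 further: corticosterone secreted into medium quantified by mass spectrometry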). The settings on record: actives raise or lower the signal. The gist of the method:
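48 h forskolin (10 uM) prestim, then 48 h chemical exposure, final DMSO 0.1%. Readout: corticosterone in medium by LC-MS/MS after MTBE extraction. Gain/loss fit vs DMSO; MTT viability in same wells.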

The nature of experiment [15]: CEETOX_H295R_CORTISOL: CeeTox H295R High-throughput Steroidogenesis Assay for Cortisol (AID 2283438; active means hit-call score of the fitted dose curve at least 0.9, where 1 is the maximum; inactive means score below 0.9). The following applies: actives raise or lower the signal. The essentials:
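Cortisol synthesis by H295R cells is measured 48 h after chemical dosing, following a 48 h stimulation with 10 uM forskolin. Hormone is extracted and quantified by HPLC-MS/MS, and activity is fitted bidirectionally against the DMSO control.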

Experiment [16] in a line: CEETOX_H295R_DOC: CeeTox H295R High-throughput Steroidogenesis Assay for DOC (AID 2283439; active means hit-call score of the fitted dose curve at least 0.9, where 1 is the maximum; inactive means score below 0.9). The settings on record: actives raise or lower the signal. The gist of the method:
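Steps: seed H295R, adhere overnight; 10 uM forskolin 48 h; replace with chemical medium (0.1% DMSO) 48 h; collect medium, MTBE extraction, HPLC-MS/MS for DOC. Viability then checked by MTT; cytotoxic chemicals diluted until viability ≥70%.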

A short description of experiment [17]: CEETOX_H295R_ESTRADIOL: CeeTox H295R High-throughput Steroidogenesis Assay for Estradiol (AID 2283440; active means hit-call score of the fitted dose curve at least 0.9, where 1 is the maximum; inactive means score below 0.9;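 further: estradiol secreted into medium quantified by LC-MS/MS after dansyl derivatisation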). The settings on record: actives raise or lower the signal. The essentials: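 Readout is estradiol in conditioned medium, quantified by reverse-phase HPLC-MS/MS against a 7-point standard curve. Cells: H295R, forskolin-stimulated, then dosed 48 h in 0.1% DMSO; activity fitted in both directions relative to DMSO.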

Experiment [18] is described as follows: CEETOX_H295R_ESTRONE: CeeTox H295R High-throughput Steroidogenesis Assay for Estrone (AID 2283441; active means hit-call score of the fitted dose curve at least 0.9, where 1 is the maximum; inactive means score below 0.9). The following applies: actives raise or lower the signal. The gist of the method: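 Estrone secreted into medium quantified by LC-MS/MS after dansyl chloride derivatization, following 48 h chemical exposure (0.1% DMSO final) of forskolin-prestimulated (10 uM, 48 h) H295R cells; gain or loss fitted against DMSO; MTT viability in same wells.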

Experiment [19] in a line: CEETOX_H295R_PROG: CeeTox H295R High-throughput Steroidogenesis Assay for Progesterone (PROG) (AID 2283442; active means hit-call score of the fitted dose curve at least 0.9, where 1 is the maximum; inactive means score below 0.9). The following applies: actives raise or lower the signal. The gist of the method: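 Measured analyte is progesterone secreted by H295R cells at 48 h of chemical treatment, following 10 uM forskolin priming. Quantitation used HPLC-MS/MS against a 7-point standard curve; cytotoxicity was checked by MTT absorbance.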

Experiment [20] in a line: CEETOX_H295R_TESTO: CeeTox H295R High-throughput Steroidogenesis Assay for Testosterone (TESTO) (AID 2283457; active means hit-call score of the fitted dose curve at least 0.9, where 1 is the maximum; inactive means score below 0.9). The settings on record: actives raise or lower the signal. The essentials: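 Steroidogenesis in H295R cells following OECD 456 with minor changes; 48 h exposure. Medium testosterone by HPLC-MS/MS, DMSO as baseline, with MTT viability run in parallel.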

Each structure is given as a SMILES string. Records with an inconclusive call do not appear. The source made the active and inactive calls. How the source made its calls, unless noted: active means hit-call score of the fitted dose curve at least 0.9, where 1 is the maximum; inconclusive means response in the unintended direction; inactive means score below 0.9.

As a reminder, the AC50 is the midpoint of the concentration-response curve, whichever way the signal moves.

Chain of Peroxisome proliferator-activated receptor gamma (Homo sapiens) (P37231 whole entry, looked up, the tested form may be a part): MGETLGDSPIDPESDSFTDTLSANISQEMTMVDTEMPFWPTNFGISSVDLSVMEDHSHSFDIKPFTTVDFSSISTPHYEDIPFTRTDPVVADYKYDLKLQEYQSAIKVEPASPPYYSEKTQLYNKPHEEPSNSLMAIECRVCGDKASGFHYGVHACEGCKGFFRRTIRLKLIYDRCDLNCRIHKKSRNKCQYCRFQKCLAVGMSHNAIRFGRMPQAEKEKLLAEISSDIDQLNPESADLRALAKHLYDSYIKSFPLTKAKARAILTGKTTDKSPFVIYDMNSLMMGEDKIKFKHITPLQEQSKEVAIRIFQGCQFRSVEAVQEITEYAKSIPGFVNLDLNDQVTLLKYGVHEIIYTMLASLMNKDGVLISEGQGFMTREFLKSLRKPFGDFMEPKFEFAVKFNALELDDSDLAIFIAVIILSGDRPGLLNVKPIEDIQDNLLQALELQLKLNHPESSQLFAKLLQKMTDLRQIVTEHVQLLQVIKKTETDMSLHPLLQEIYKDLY
Chain of Estrogen receptor (Homo sapiens) (P03372 whole entry, looked up): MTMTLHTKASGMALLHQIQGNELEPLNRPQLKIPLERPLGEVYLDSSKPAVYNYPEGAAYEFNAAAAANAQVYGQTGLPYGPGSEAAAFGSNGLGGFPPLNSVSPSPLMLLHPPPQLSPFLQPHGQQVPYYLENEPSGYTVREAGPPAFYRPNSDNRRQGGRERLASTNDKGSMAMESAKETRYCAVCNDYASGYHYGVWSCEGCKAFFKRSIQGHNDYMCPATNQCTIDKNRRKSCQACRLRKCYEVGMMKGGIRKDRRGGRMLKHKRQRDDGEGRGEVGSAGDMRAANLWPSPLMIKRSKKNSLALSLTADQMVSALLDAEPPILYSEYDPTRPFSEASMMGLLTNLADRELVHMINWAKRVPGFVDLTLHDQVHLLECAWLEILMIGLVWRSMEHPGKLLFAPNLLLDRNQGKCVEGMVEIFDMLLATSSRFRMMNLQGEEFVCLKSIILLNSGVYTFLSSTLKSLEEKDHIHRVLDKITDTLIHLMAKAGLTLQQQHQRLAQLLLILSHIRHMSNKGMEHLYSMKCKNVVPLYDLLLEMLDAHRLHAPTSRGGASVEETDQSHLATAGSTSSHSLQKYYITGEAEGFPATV
Chain of Estrogen receptor beta (Homo sapiens) (Q92731 whole entry, looked up, the tested form may be a part): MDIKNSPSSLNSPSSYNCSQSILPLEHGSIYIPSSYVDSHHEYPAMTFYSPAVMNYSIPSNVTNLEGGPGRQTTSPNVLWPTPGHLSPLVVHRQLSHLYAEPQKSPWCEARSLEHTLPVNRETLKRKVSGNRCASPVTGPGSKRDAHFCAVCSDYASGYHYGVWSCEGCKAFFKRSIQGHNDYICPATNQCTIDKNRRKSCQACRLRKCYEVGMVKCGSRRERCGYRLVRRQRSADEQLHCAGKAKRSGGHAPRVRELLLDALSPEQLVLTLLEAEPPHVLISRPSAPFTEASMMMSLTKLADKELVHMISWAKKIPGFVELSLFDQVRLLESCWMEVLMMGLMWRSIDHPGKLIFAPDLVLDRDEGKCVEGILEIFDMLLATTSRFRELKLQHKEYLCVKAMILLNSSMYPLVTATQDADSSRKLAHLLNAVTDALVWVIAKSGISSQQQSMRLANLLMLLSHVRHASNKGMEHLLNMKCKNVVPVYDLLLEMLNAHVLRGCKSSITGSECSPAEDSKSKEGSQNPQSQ
Chain of Retinoic acid receptor RXR-alpha (Homo sapiens) (P19793 whole entry, looked up): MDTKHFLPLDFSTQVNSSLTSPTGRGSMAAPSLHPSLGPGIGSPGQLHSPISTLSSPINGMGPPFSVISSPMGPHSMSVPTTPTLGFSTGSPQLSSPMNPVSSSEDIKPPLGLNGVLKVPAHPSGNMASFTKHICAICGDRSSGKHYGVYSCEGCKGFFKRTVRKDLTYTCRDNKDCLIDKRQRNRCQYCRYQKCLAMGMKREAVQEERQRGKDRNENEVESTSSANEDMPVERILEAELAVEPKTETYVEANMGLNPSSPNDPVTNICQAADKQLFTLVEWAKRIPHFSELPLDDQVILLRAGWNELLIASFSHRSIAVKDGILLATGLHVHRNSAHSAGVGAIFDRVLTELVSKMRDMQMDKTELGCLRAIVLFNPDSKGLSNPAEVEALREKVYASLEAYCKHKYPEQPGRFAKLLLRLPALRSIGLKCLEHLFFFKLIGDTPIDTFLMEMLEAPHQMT
Chain of Agonist Androgen Response Element (ARE), AR (gene 367) (P10275 whole entry, looked up): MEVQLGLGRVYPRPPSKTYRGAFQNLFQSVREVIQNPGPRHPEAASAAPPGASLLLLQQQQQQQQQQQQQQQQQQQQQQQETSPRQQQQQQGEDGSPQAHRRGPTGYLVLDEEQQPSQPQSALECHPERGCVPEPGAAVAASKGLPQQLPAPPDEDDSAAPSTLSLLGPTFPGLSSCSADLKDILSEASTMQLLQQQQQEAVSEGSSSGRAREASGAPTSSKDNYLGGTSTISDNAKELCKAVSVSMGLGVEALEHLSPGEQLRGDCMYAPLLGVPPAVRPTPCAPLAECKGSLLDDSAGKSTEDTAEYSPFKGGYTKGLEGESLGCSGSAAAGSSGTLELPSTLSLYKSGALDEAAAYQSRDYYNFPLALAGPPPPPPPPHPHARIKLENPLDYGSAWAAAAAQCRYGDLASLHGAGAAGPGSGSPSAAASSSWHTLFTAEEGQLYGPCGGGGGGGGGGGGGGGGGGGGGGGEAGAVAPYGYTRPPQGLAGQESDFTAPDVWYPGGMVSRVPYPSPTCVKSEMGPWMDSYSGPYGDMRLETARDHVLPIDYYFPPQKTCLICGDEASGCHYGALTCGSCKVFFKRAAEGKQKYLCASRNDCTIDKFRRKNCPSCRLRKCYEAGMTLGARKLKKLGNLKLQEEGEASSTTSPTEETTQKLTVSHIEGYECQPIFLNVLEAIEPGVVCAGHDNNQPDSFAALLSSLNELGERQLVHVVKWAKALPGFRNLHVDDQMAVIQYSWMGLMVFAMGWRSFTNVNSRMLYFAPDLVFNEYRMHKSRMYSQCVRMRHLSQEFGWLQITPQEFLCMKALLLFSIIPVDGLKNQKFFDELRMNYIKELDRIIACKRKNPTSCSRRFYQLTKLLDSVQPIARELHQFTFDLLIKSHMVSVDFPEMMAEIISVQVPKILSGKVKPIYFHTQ

On to `CC(C)=CCC[C@H](C)CCO`, for which the AC50 is 0.239 µM (active) in [1] and 75.8 µM (active) in experiment [5]. Besides, the result in [2], in experiment [3], in experiment [4], in experiment [6], in experiment [7] and in [8] was inactive.
On to `O=C(c1ccccc1)C1CCC1`, for which the result in experiment [2], in experiment [3], in [4], in experiment [5], in experiment [9] and in [7] was inactive. Moreover, the compound was classed as inactive in [8].
In the case of `CCCCCCCCCCOS(=O)(=O)O`, the compound was classed as inactive in experiment [3], in experiment [4], in [5], in experiment [9], in experiment [7] and in experiment [8].
Turning to `O=C(OCC1CCC2OC2C1)C1CCC2OC2C1` (centres undefined), the result in experiment [3], in [4], in experiment [5], in [6], in experiment [9] and in experiment [7] was inactive. In addition, the outcome in [8] was inactive.
Take `C=COCCCC`: the compound was called inactive in [10], in experiment [11], in [12], in [13], in [14] and in experiment [15]. The outcome in experiment [16], in [17], in [18], in [19], in [20] and in [8] was inactive.
Take `O=S(=O)(O)c1ccccc1C=Cc1ccc(-c2ccc(C=Cc3ccccc3S(=O)(=O)O)cc2)cc1`: the compound was classed as inactive in experiment [2], in experiment [3], in experiment [5], in [9], in experiment [7] and in [8]. The AC50 in experiment [6] was 66.8 µM (active).
`C=C[Si](C)(C)O[Si](C)(C)C=C`: the compound was classed as inactive in experiment [3], in [4], in experiment [5], in experiment [6], in [9] and in experiment [7]. Moreover, the call in experiment [8] was inactive.
As for `O=C(Nc1ccccc1SSc1ccccc1NC(=O)c1ccccc1)c1ccccc1`, the call in experiment [10], in [11], in experiment [12], in [14], in [15] and in experiment [16] was inactive. Moreover, the call in [17], in experiment [18] and in experiment [19] was inactive.
With `C1CN(SSN2CCOCC2)CCO1`, the compound was called inactive in experiment [3], in [4] and in experiment [7].
Take `NC(CO)(CO)CO`: the outcome in experiment [3], in experiment [4], in experiment [5], in experiment [6], in [9] and in experiment [7] was inactive. In addition, in experiment [8], the call was inactive.
For `CC(C)C1=CC2=CC[C@@H]3[C@](C)(CCC[C@@]3(C)C(=O)O)[C@H]2CC1`, the compound was classed as inactive in experiment [3], in experiment [4], in experiment [5], in [6], in [9] and in experiment [7]. Besides, the compound was classed as inactive in experiment [8].
In the case of `Cc1cc(C)c(C)cc1C`, the outcome in experiment [3], in [4], in [5], in [6], in [9] and in [7] was inactive.
For the compound `C#CC1(O)CC[C@H]2[C@@H]3CCC4=CCCC[C@@H]4[C@H]3CC[C@@]21C` (some centres undefined), the AC50 in experiment [10] is 7.32 µM (active); in experiment [12] it was 7.02 µM (active); in experiment [15], 7.01 µM (active); in experiment [16], 2.03 µM (active); in experiment [8] it was 42.3 µM (active). For the same compound, the result in experiment [11], in experiment [14] and in experiment [19] was inactive.
Turning to `CC1=NN(c2cc(S(=O)(=O)O)ccc2Cl)C(=O)C1N=Nc1ccccc1` (centres undefined), the result in experiment [2], in [3], in experiment [4], in experiment [9], in experiment [7] and in [8] was inactive.
For the compound `O=c1n(CCO)c(=O)n(CCO)c(=O)n1CCO`, in experiment [8], the compound was classed as inactive.
With `CCCCOCCOC(=O)COc1nc(Cl)c(Cl)cc1Cl`, the compound was called inactive in [3], in experiment [4], in experiment [6], in experiment [9], in [7] and in experiment [8].
As for `CCN(CCC#N)c1ccc(N=Nc2c(Cl)cc([N+](=O)[O-])cc2Cl)cc1`, the compound was called inactive in experiment [3], in experiment [4], in experiment [9], in [7] and in experiment [8]. Moreover, the half-maximal activity concentration (AC50) is 67.7 µM (active) in [5] and 50 µM (active) in experiment [6].
